From PubChem BioAssay AID1159580 (chemical genetic matrix, 2015)
Values joined by “and” are separate entries in the source; they are usually repeats but may differ in a detail not shown here. Equal entries are not always repeated. Among all 5,500 compounds or so, about 2,000 (36%) were called active. About 18% were inconclusive and are not listed. No stated cut-off is given here; in the data, active means normalized growth mostly below about 0.91 (no sharp cut-off); inconclusive means no clear call, values can overlap the other calls; inactive means mostly above about 0.92. The list shows a part of the results.

Assay: chemical genetic growth profiling, strain panel (AID 1159580);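 further: tested at 20 µM; growth read once vehicle control cultures reached saturation at 30 °C; 1 = growth at the plate median or of vehicle wells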
Settings: S. cerevisiae deletion strains, growth OD

Measured: normalized growth

CCCCc1nc(Cl)c(CO)n1Cc1ccc(-c2ccccc2-c2nn[nH]n2)cc1
inactive: locus YAL013W, strain DEP1, stronger effect = lower value 1.01 | locus YAL021C, strain ccr4, stronger effect = lower value 0.992 | locus YAL026C, strain drs2, stronger effect = lower value 0.99 | locus YAL030W, strain snc1, stronger effect = lower value 0.974 | locus YBL061C, strain skt5, stronger effect = lower value 0.99 | locus YBR009C, strain hhf1, stronger effect = lower value 0.993 | locus YBR021W, strain FUR4, stronger effect = lower value 1.01 | locus YBR023C, strain chs3, stronger effect = lower value 0.981 | locus YBR171W, strain sec66, stronger effect = lower value 0.994 | locus YBR229C, strain ROT2, stronger effect = lower value 1.01 | locus YBR231C, strain swc5, stronger effect = lower value 0.968 | locus YBR279W, strain paf1, stronger effect = lower value 0.986 | locus YCL011C, strain gbp2, stronger effect = lower value 0.984 | locus YCL016C, strain dcc1, stronger effect = lower value 0.983 | locus YCL029C, strain bik1, stronger effect = lower value 1.01 | locus YCL061C, strain MRC1, stronger effect = lower value 0.989 | locus YCL069W, strain vba3, stronger effect = lower value 0.985 | locus YCR088W, strain abp1, stronger effect = lower value 0.976 | locus YDL005C, strain med2, stronger effect = lower value 0.977 | locus YDL035C, strain GPR1, stronger effect = lower value 1.02 | locus YDL040C, strain nat1, stronger effect = lower value 0.971 | locus YDL074C, strain BRE1, stronger effect = lower value 1.03 | locus YDL101C, strain DUN1, stronger effect = lower value 1.01 | locus YDL134C, strain PPH21, stronger effect = lower value 1.01 | locus YDL185W, strain tfp1, stronger effect = lower value 1 | locus YDL192W, strain arf1, stronger effect = lower value 1 | locus YDR001C, strain nth1, stronger effect = lower value 0.992 | locus YDR069C, strain doa4, stronger effect = lower value 0.975 | locus YDR101C, strain arx1, stronger effect = lower value 0.996 | locus YDR137W, strain rgp1, stronger effect = lower value 0.986 | locus YDR150W, strain NUM1, stronger effect = lower value 1.01 | locus YDR159W, strain sac3, stronger effect = lower value 0.943 | locus YDR162C, strain NBP2, stronger effect = lower value 1.01 | locus YDR195W, strain ref2 0.93 | locus YDR297W, strain sur2, stronger effect = lower value 0.993 | locus YDR318W, strain mcm21, stronger effect = lower value 1.01 | locus YDR334W, strain swr1, stronger effect = lower value 0.966 | locus YDR335W, strain msn5, stronger effect = lower value 0.992 | locus YDR388W, stronger effect = lower value 1 | locus YDR392W, strain spt3, stronger effect = lower value 1 | locus YDR502C, strain sam2, stronger effect = lower value 0.997 | locus YEL003W, strain gim4, stronger effect = lower value 1.01 | locus YEL037C, strain rad23, stronger effect = lower value 0.985 | locus YEL061C, strain CIN8 (second series), stronger effect = lower value 0.982 | locus YEL061C, strain CIN8, stronger effect = lower value 1.01 | locus YER015W, strain faa2, stronger effect = lower value 0.996 | locus YER016W, strain bim1, stronger effect = lower value 0.976 | locus YER110C, stronger effect = lower value 1 | locus YER111C, strain swi4, stronger effect = lower value 0.967 | locus YER155C, strain BEM2 (second series), stronger effect = lower value 0.968 | locus YER155C, strain BEM2, stronger effect = lower value 0.973 | locus YER167W, strain BCK2, stronger effect = lower value 1.01 | locus YFR010W, strain ubp6, stronger effect = lower value 0.985 | locus YGL078C, strain dbp3, stronger effect = lower value 0.995 | locus YGL086W, strain mad1, stronger effect = lower value 0.993 | locus YGL167C, strain pmr1, stronger effect = lower value 0.978 | locus YGL173C, strain kem1, stronger effect = lower value 0.986 | locus YGL227W, strain vid30, stronger effect = lower value 0.982 | locus YGL240W, strain doc1, stronger effect = lower value 0.981 | locus YGL248W, strain PDE1, stronger effect = lower value 1.01 | locus YGL253W, strain hxk2, stronger effect = lower value 0.985 | locus YGR078C, strain PAC10, stronger effect = lower value 1.02 | locus YGR135W, strain pre9, stronger effect = lower value 0.998 | locus YGR229C, strain SMI1, stronger effect = lower value 1.01 | locus YGR252W, strain gcn5, stronger effect = lower value 1 | locus YHR013C, strain ard1, stronger effect = lower value 1.01 | locus YHR027C, strain rpn1, stronger effect = lower value 1 | locus YHR030C, strain SLT2, stronger effect = lower value 1.01 and 0.941 | locus YHR079C, strain IRE1 (second series), stronger effect = lower value 0.995 | locus YHR079C, strain IRE1, stronger effect = lower value 0.969 | locus YHR094C, strain hxt1, stronger effect = lower value 0.992 | locus YHR129C, strain ARP1, stronger effect = lower value 1.01 | locus YHR142W, strain chs7, stronger effect = lower value 0.986 | locus YHR200W, strain rpn10, stronger effect = lower value 0.999 | locus YIL066C, strain RNR3, stronger effect = lower value 1.01 | locus YIL073C, strain SPO22, stronger effect = lower value 1.08 | locus YIL125W, strain kgd1, stronger effect = lower value 0.994 | locus YIR030C, strain dcg1, stronger effect = lower value 0.995 | locus YJL092W, strain hpr5, stronger effect = lower value 1 | locus YJL095W, strain BCK1 (second series), stronger effect = lower value 0.985 | locus YJL095W, strain BCK1, stronger effect = lower value 1.02 and 0.998 | locus YJL115W, strain asf1, stronger effect = lower value 0.994 | locus YJL129C, strain trk1, stronger effect = lower value 0.963 | locus YJL134W, strain LCB3, stronger effect = lower value 1 | locus YJL154C, strain vps35, stronger effect = lower value 0.969 | locus YJL164C, strain tpk1, stronger effect = lower value 1 | locus YJL166W, strain qcr8, stronger effect = lower value 0.98 | locus YJL168C, strain set2, stronger effect = lower value 0.996 | locus YJL187C, strain SWE1 (second series), stronger effect = lower value 1.01 | locus YJL187C, strain SWE1, stronger effect = lower value 0.981 | locus YJR043C, strain POL32, stronger effect = lower value 1.02 | locus YJR066W, strain TOR1, stronger effect = lower value 0.987
